{"source": "PubChem BioAssay (EPA / NIEHS)", "note": "“And” between values parts separate entries of the source, which are not always exact repeats. Identical values can stand only once. The source made the active and inactive calls. How the source made its calls: active means hit-call score of the fitted dose curve at least 0.9, where 1 is the maximum; inactive means score below 0.9."}
{"test": "BSK_3C_Proliferation: Cell Proliferation Assessment in the BioMAP Diversity Plus: 3C Assay (AID 2283006);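 on AC50: potency may reflect either rise or fall in cell number versus DMSO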", "conditions": "primary human endothelial cells (HUVEC)", "experimental": "BSK_3C is a cell-based, multiplexed-readout assay that uses umbilical vein endothelium, a human vascular primary cell, with measurements taken at 24 hours after chemical dosing in a 96-well plate.BSK_3C_Proliferation is an assay component measured in the BSK_3C assay. It measures 0.1% sulforhodamine related to cell proliferation using Sulforhodamine staining technology.Data from the assay component BSK_3C_Proliferation was analyzed into 1 assay endpoint. This assay endpoint, BSK_3C_Proliferation, was analyzed with bidirectional fitting relative to DMSO as the negative control and baseline of activity. Using a type of viability reporter, measures of total protein for gain or loss-of-signal activity can be used to understand the viability at the cellular-level. Furthermore, this assay endpoint can be referred to as a secondary readout, because this assay has produced multiple assay endpoints where this one serves a viability function. To generalize the intended target to other relatable targets, this assay endpoint is annotated to the cell cycle intended target family, where the subfamily is proliferation.\nThe levels of cell surface (or secreted, indicated by the prefix \"s\") biomarker endpoints were measured by ELISA. Overt cytotoxicity to cells in confluent adherent cultures (all systems other than the BT system) was assessed by measuring total protein levels using sulforhodamine B (SRB) staining in parallel cultures at the time of biomarker measurements, indicated as SRB endpoints. For proliferation assays for adherent cell types, individual cell types are cultured at sub-confluence and relative cell numbers quantified by SRB staining at time points optimized for each system (48 h: 3C and CASM3C systems; 72 h: BT and HDF3CGF systems; 96 h: SAg system). SRB was performed by staining cells with 0.1% SRB after fixation with 10% TCA and reading wells at 560 nm.Viability and proliferation of PBMC (T cells) was quantified by Alamar Blue reduction for the SAg and BT systems. For PBMC viability (referred to as PBMC Cytotoxicity within the assay endpoint names), cells were plated (75,000/well in a 96-well plate) and then chemical samples added for 1 h before addition of activators, SEB and TSST-1 (20 ng/mL final concentration each). Cells were incubated for 90 h. Then, Alamar Blue (20 uL/well) (Invitrogen, Cat DAL1100) was added for 6 h, and the plates were read with a fluorescence microplate reader at 546/580 nm (excitation/emission). For PBMC proliferation, cells were plated and activated as above but incubated for only 16 h prior to addition of Alamar Blue. Plates were read after 6 h."}
{"smiles": "C1CN(CCOCCN2CCOCC2)CCO1", "outcome": "inactive"}
{"smiles": "Sc1nc2ccccc2s1", "outcome": "inactive"}
{"smiles": "CCC(C)=NO", "outcome": "inactive"}
{"smiles": "CN(C)c1ccc(C(c2ccccc2)c2ccc(N(C)C)cc2)cc1", "AC50": "2.81 µM (active)"}
{"smiles": "CC(C)CC(=O)CC(C)CC(C)C", "note": "(stereo unspecified)", "AC50": "36.6 µM (active)"}
{"smiles": "Cc1c(C(N)=O)cc([N+](=O)[O-])cc1[N+](=O)[O-]", "outcome": "inactive"}
{"smiles": "CN(C)CCC(c1ccc(Cl)cc1)c1ccccn1", "note": "(stereo unspecified)", "outcome": "inactive"}
{"smiles": "Cc1cccnc1", "outcome": "inactive"}
{"smiles": "CCCCCCCCCCCCCCCCCC[N+](C)(C)C", "AC50": "1.36 µM (active)"}
{"smiles": "CCCCCCCCCCC1CO1", "note": "(stereo unspecified)", "AC50": "14.7 µM (active)"}
{"smiles": "COc1cc(CNC(=O)CCCC/C=C/C(C)C)ccc1O", "AC50": "8.93 µM (active) and 9.17 µM (active)"}
{"smiles": "Cc1cc(-n2nc3ccc(Cl)cc3n2)c(O)c(C(C)(C)C)c1", "outcome": "inactive"}
{"smiles": "COC(=O)/C=C\\C(=O)OC", "outcome": "inactive"}
{"smiles": "OC(C(F)(F)F)(C(F)(F)F)C(O)(C(F)(F)F)C(F)(F)F", "AC50": "22.1 µM (active) and 21.6 µM (active)"}
{"smiles": "O=C(C(=O)c1ccccc1)c1ccccc1", "outcome": "inactive"}
{"smiles": "CN(C)Cc1cc(C(C)(C)C)c(O)c(C(C)(C)C)c1", "outcome": "inactive"}
{"smiles": "CCCCCCCCCC/C=C/C1CC(=O)OC1=O", "note": "(stereo unspecified)", "outcome": "inactive"}
{"smiles": "CCCCC(CC)COC(=O)C=Cc1ccc(OC)cc1", "note": "(stereo unspecified)", "AC50": "32.7 µM (active) and 27.1 µM (active)"}
{"smiles": "CC(C)C1OCCN1CCOC(=O)NCCCCCCNC(=O)OCCN1CCOC1C(C)C", "note": "(stereo unspecified)", "outcome": "inactive"}
{"smiles": "CCCCCCC(O)CCCCCCCCCCC(=O)OC", "note": "(stereo unspecified)", "outcome": "inactive"}
{"smiles": "COc1ccccc1Oc1c(NS(=O)(=O)c2ccc(C(C)(C)C)cc2)nc(-c2ncccn2)nc1OCCO", "AC50": "28.2 µM (active) and 13.9 µM (active)"}
{"smiles": "COc1ccc(C(=O)c2ccccc2O)c(O)c1", "AC50": "23.6 µM (active)"}
{"smiles": "O=[N+]([O-])c1cc(S(=O)(=O)Nc2ccccc2)ccc1Nc1ccccc1", "AC50": "30.6 µM (active) and 30.9 µM (active)"}
{"smiles": "CC[N+](CC)(CC(=O)Nc1c(C)cccc1C)Cc1ccccc1", "note": "(tested in a mixture with another compound)", "outcome": "inactive"}
{"smiles": "Oc1cccc2ccccc12", "outcome": "inactive"}
{"smiles": "CCC[Si](OC(C)=O)(OC(C)=O)OC(C)=O", "outcome": "inactive"}
